Active and inactive are the calls of the source.

For 15 molecules, z-score results are on record in PubChem BioAssay.

A short description of test [1]: compound effects on lung adenocarcinoma cell viability – A549, calcein-AM fluorescence, 48 h, basal, profiling panel (AID 1162). The settings on record: higher = more signal.
Test [2] can be described thus: compound effects on differentiated 3T3-L1 adipocyte viability – cell-based, 3T3-L1 adipocytes, calcein-AM fluorescence, 48 h, basal, profiling panel (AID 1163). The settings on record: 3T3-L1 adipocytes viability, higher = more signal.
Test [3] in a line: compound effects on hepatocellular carcinoma cell viability – HepG2, calcein-AM fluorescence, 48 h, basal, profiling panel (AID 1164). The settings on record: higher = more signal.
Test [4] can be described thus: compound effects on multiple myeloma cell viability – MM1S, calcein-AM fluorescence, 48 h, basal, profiling panel (AID 1165).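 Also: viability of MM1S multiple myeloma cells under basal unstimulated conditions.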 The settings on record: higher = more signal.
Test [5] in a line: calcein-AM signal in unstimulated myeloma cells – cell-based, calcein-AM fluorescence, 48 h, PK04 Diversity Set, profiling panel (AID 1166).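 Also: cells grown under basal conditions without added stimulus.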 The conditions noted are these: RPMI8226 myeloma viability, higher = more signal.
Test [6] in a line: JC-1 mitochondrial signal, unstimulated HepG2 cells – cell-based, JC-1 fluorescence, 24 h, 100 nL compound, profiling panel (AID 1167). The conditions noted are these: HepG2 mitochondrial potential, higher = more signal.
Test [7] is described as follows: JC-1 mitochondrial signal, unstimulated adipocytes – cell-based, JC-1 fluorescence, 3T3-L1 adipocytes, 24 h, 100 nL compound, profiling panel (AID 1168). The settings on record: JC-1 mitochondrial fluorescence, higher = more signal, called active from +8 up or from −8 down.
Test [8] can be described thus: JC-1 mitochondrial signal, unstimulated myeloma cells – cell-based, JC-1 fluorescence, RPMI8226, 24 h, 100 nL compound, profiling panel (AID 1169). The settings on record: JC-1 mitochondrial potential fluorescence, higher = more signal.
Test [9] can be described thus: JC-1 mitochondrial signal, unstimulated MM1S myeloma – cell-based, JC-1 fluorescence, 24 h, 100 nL compound, profiling panel (AID 1170). The conditions noted are these: MM1S mitochondrial potential, higher = more signal.
The nature of test [10]: resazurin metabolic signal in A549 cells – cell-based, resazurin fluorescence, 24 h, PK04 Diversity Set, profiling panel (AID 1171). The conditions noted are these: A549 viability, higher = more signal, called active from +8 up or from −8 down. In general terms: Alamar Blue is a resazurin reagent that responds to reducing activity.
Also: test concentration not given here.

With `COC(=O)[C@@]1(Cc2ccc(OC)cc2)[C@@H]2[C@@H](CC(=O)[C@H]2CC(=O)C(=O)N(C)C)CN1C(=O)c1ccccc1`, the z-score in test [1] is -1.45; in [2] it was -0.18; in test [3], -0.923; in test [4] it was -2.24; in test [5] it was -4.62; in test [6], 1.1. Moreover, the z-score is -0.169 (inactive) in test [7], -0.735 in [8], -2.16 in test [9] and -2.28 (inactive) in [10].
Take `COC(=O)[C@@]1(Cc2ccccc2)[C@H]2c3cc(C(=O)N(C)C)n(Cc4ccc(Cl)c(C(F)(F)F)c4)c3C[C@H]2CN1C(=O)c1ccccc1`: the z-score was -1.42 in [1]; 0.562 in test [2]; -2.06 in [3]; -2.56 in test [4]; -4.44 in [5]; 2.34 in [6]. Besides, the z-score is -1.28 (inactive) in test [7], -0.968 in [8], -1.24 in test [9] and -1.6 (inactive) in test [10].
Take `CC[C@@H](O[Si](C#C[Si](C(C)C)(C(C)C)C(C)C)(C(C)C)C(C)C)c1cn(Cc2cccc(Cl)c2)nn1`: the z-score in test [1] is -0.163; in test [2], -1.25; in [3], 0.0222; in [4], 0.534; in [5], 0.0929; in [6], 0.0106. Further, the z-score in [7] is -0.00161 (inactive); in [8] it was 0.0677; in test [9] it was -1.25; in test [10], 0.359 (inactive).
In the case of `COC(=O)C(CC#Cc1ccc2c(c1)[C@]1(C(=O)N2)[C@H](c2ccccc2OCCO)N2[C@H](c3ccccc3)[C@H](c3ccccc3)OC(=O)[C@H]2[C@@H]1C(=O)N1CCN(c2ncccn2)CC1)C(=O)OC`, the z-score is -0.071 in [1]; -1.46 in test [2]; 0.496 in test [3]; -3.23 in [4]; -4.35 in [5]; -0.735 in [6]. Also, the z-score was 0.181 (inactive) in test [7], -1.11 in test [8], -1.92 in [9] and 0.103 (inactive) in [10].
As to `O=C/C=C/c1ccc(-c2ccccc2)cc1`, the z-score in test [1] is 0.252; in test [2], 0.919; in [3], -1.45; in test [4] it was -3.23; in test [5], -4.15; in test [6], -0.253. For the same molecule, the z-score in test [7] is 0.965 (inactive); in test [8] it was -0.853; in test [9] it was -3.05; in test [10], -0.539 (inactive).
`[N-]=[N+]=NCc1ccccc1C[C@]1(C(=O)N2CCCCC2)COC(c2ccc(OCCCO)cc2)=N1`: the z-score in test [1] is 0.139; in test [2], -0.288; in test [3], -0.689; in test [4], -3.54; in [5] it was -4.52; in [6], -0.792. In addition, the z-score in test [7] is 0.607 (inactive); in test [8], -1.22; in test [9], -1.98; in test [10], 0.898 (inactive).
In the case of `CN1C(=O)C2C=CC(C(O)c3ccc(I)cc3)N(N(c3ccccc3)c3ccccc3)C2C1=O` (stereo not given), the z-score was -0.62 in [1]; -1.15 in test [2]; -0.0518 in test [3]; -0.0182 in test [4]; -0.726 in test [5]; -0.994 in [6]. In addition, the z-score in test [7] is -1.67 (inactive); in test [8] it was -0.251; in test [9], -0.752; in test [10], -0.614 (inactive).
With `O=C(N1CCOCC1)[C@]1(CCS(=O)(=O)c2ccccc2)N=C(c2ccc(OCCCO)cc2)O[C@@H]1c1ccccc1`, the z-score is 0.569 in [1]; 1.29 in [2]; 0.176 in test [3]; -0.345 in test [4]; -0.0091 in test [5]; 1.43 in test [6]. The z-score is 1.14 (inactive) in test [7], -0.176 in [8], -0.424 in test [9] and 0.54 (inactive) in [10].
Take `C=C(CCCC)/C(=C/C[C@@H](OC(C)=O)c1ccc(OCCO)cc1)c1cc(C(=O)OC)ccc1OC`: the z-score in test [1] is -0.144; in [2] it was -0.703; in [3] it was 0.447; in test [4], -3.33; in test [5] it was -3.24; in test [6], 0.621. In addition, the z-score was -1.5 (inactive) in [7], -0.826 in test [8], -1.3 in [9] and 0.293 (inactive) in test [10].
Consider `COC(=O)[C@@]1(Cc2ccc(F)cc2)[C@H]2c3cc(C(=O)N(C)C)n(CCF)c3C[C@H]2CN1C(=O)c1ccccc1`, for which the z-score in test [1] was -0.063; in test [2], -0.138; in test [3], 0.121; in test [4], 0.066; in test [5] it was 0.266; in test [6], -0.0126. Further, the z-score in test [7] is 0.696 (inactive); in test [8], -0.37; in test [9], 0.328; in [10], -0.957 (inactive).
Take `C=C(C(=O)CC[C@@H](OC(=O)c1ccccc1-c1ccccc1C(=O)O)c1ccc(CO)o1)C(C)C`: the z-score in [1] was -0.656; in test [2] it was 0.231; in test [3] it was 0.473; in [4], -1.33; in test [5] it was -0.951; in test [6] it was -1.54. Moreover, the z-score in test [7] is -0.747 (inactive); in test [8], -0.479; in [9], -0.0298; in test [10] it was -0.359 (inactive).
In the case of `COc1ccc(-c2cc3c(c(CCc4ccccc4)n2)[Si](C(C)C)(C(C)C)O[C@H]3c2ccccc2)cn1`, the z-score was 0.359 in test [1]; -0.724 in test [2]; 1.27 in test [3]; -1.82 in test [4]; -2.55 in [5]; -2.71 in test [6]. Besides, the z-score in [7] was -0.904 (inactive); in test [8], -0.405; in [9] it was -0.622; in test [10], 0.996 (inactive).
On to `COC(=O)Cn1c(C(=O)N(C)C)cc2c1C[C@H]1CN(C(=O)c3ccccc3)[C@@](Cc3ccccc3)(C(=O)OC)[C@@H]21`, for which the z-score was -0.314 in test [1]; 0.275 in [2]; -0.479 in test [3]; 0.0914 in test [4]; -0.512 in test [5]; -1.11 in test [6]. Further, the z-score in [7] is -0.327 (inactive); in test [8] it was -0.146; in test [9], -1.11; in [10], 0.374 (inactive).
For `O=C1OCC=C[C@H]2OC34C=CCN(Cn5nnc6ccccc65)C(=O)[C@H]3N(CCO)C(=O)[C@@H]4[C@@H]12` (stereo not given in full), the z-score in test [1] was 0.0757; in test [2], -0.529; in test [3] it was 0.344; in test [4] it was 0.897; in test [5], 0.209; in [6] it was -1.15. Also, the z-score was 0.765 (inactive) in test [7], -0.462 in test [8], -0.187 in test [9] and -0.822 (inactive) in test [10].
As to `CC(C)c1ccc(NN2C(C(O)C(C)c3ccccc3)C=CC3C(=O)N(c4ccccc4)C(=O)C32)cc1` (stereo not given), the z-score was -0.625 in test [1]; -0.856 in [2]; -1.03 in test [3]; -1.1 in test [4]; -1.34 in test [5]; -2.13 in [6]. The z-score is -1.75 (inactive) in test [7], -0.628 in [8], -0.102 in test [9] and -0.868 (inactive) in test [10].
